ROMK primary = human ROMK K+ channel modulation, primary screen; 130,000 tested, 2% active; AID 1918; B-score at 10 µM; Tet-inducible ROMK, thallium flux fluorescence; actives lie on both sides;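 active means signal ratio slope over the read window, or its plate-corrected B-score, at least 3 SD from the plate mean, either direction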;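 further: B-score of the F/F0 ratio slope over 7 to 12 s after thallium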
p97 ATPase inh = inhibitors of human p97 ATPase | P55072 | inhibition, % at 8 µM | recombinant p97 ATPase, Kinase-Glo ATP luminescence, 3 h | 220,000 tested, 0.42% active; in the data active means inhibition above about 15%;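 further: 0% = DMSO vehicle and 100% = wells lacking enzyme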
Target sequence (P55072 whole entry, looked up): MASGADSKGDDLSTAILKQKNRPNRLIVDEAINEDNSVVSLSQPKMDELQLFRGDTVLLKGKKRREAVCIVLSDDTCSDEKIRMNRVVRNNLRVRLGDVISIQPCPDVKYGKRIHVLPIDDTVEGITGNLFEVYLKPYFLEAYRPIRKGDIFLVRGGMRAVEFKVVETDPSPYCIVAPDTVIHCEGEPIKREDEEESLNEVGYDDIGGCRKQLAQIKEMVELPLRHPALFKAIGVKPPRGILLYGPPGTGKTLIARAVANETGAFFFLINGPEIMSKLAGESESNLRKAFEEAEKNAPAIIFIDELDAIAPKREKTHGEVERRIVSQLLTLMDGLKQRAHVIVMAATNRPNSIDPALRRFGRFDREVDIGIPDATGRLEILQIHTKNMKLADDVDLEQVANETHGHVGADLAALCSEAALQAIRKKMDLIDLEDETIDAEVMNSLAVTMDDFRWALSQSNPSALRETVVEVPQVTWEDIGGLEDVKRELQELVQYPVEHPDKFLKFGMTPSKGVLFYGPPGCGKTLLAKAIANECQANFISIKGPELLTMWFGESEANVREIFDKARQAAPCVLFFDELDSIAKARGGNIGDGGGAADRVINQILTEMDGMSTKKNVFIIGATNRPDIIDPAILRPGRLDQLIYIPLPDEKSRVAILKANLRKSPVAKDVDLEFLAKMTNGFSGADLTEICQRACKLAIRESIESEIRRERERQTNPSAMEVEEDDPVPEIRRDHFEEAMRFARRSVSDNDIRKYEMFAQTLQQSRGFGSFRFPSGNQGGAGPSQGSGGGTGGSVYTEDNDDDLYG
PTEN del growth = PTEN-deleted cell growth suppression. HCT116 PTEN-null viability, CellTiter-Glo, 60 h; hits give low values. viability, % at 10 µM. 140,000 tested, 1.2% active. AID 827;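 active means viability at or below a set limit, 4 SD under the median of all tested compounds, cut at about 3.7% in these data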;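 further: PTEN knockout HCT116 line with beta catenin targeted HCT116 as companion control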
bCat KO growth = beta-catenin-lacking colon tumor cell growth suppression | HCT116 beta-catenin knockout viability, CellTiter-Glo, 60 h; hits give low values | AID 818 | 140,000 tested, 1.5% active | viability, % at 10 µM;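 active means viability at or under a set limit, the compound median less 4 SD, cut at about 6% in these data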;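 further: 0% = Hyamine 1622 control at 20 µM and 100% = untreated cell control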
INS promoter inh = TRM-6 insulin promoter activity inhibition. 130,000 tested, 0.9% active. AID 1273. inhibition, % at 2 µM. TRM-6 cells (human fetal islet line), insulin promoter-eGFP reporter, imaging; reporter expression induced with tamoxifen;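 active means inhibition above the mean plus 3 SD, with well images judged a real hit on visual review, cut at about 60% in these data, passing the limit was not always enough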
L major viab = inhibitors of Leishmania major promastigote growth | Leishmania major promastigotes, resazurin fluorescence viability | inhibition, % at 10 µM | 200,000 tested, 9% active; in the data active means inhibition above about 50%;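 further: promastigotes grown with compound for 44 hours at 28 °C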
* hit, by the source's call; i = inactive; / = not tested or not shown. Shown are actives, neighbours in structure and some others; about 10% of the full set was active somewhere.

SMILES	ROMK primary	p97 ATPase inh	PTEN del growth	bCat KO growth	INS promoter inh	L major viab
Cc1ccccc1NS(=O)(=O)c1ccc(Cl)cc1	0.31	-5	/	/	/	-6
COc1ccc(/C=C/C(=O)NC(=S)NNC(=O)c2c(-c3ccccc3)noc2C)cc1	-0.71	8	31	31	/	3
Cc1ccccc1CNC(=O)CCc1ccccc1	0.09	0	/	/	/	-4
N#CC1=C2N=C(N)c3ccccc3N2C2=C(C(=O)CCC2)C1c1cccc(Cl)c1 (centres undefined)	-0.55	9	40	44	-2	81*
CCNC(=S)N(Cc1ccccc1)Cc1nc2ccccc2c(=O)[nH]1	-0.054	4	99	88	-31	17
COc1ccc(Oc2c(Cl)cnn(-c3ccc(C)cc3)c2=O)cc1	/	0	15	5.5*	-16	2
NS(=O)(=O)c1ccc(NC(=O)COC(=O)CCc2ccc(S(=O)(=O)N3CCOCC3)cc2)cc1	/	-5	/	/	/	/
COc1ccc2sc(NC(C)=O)nc2c1	0.29	-1	84	76	79*	0
Clc1cccc(N/N=C/c2ccc(N3CCOCC3)cc2)c1	-0.13	-2	81	88	25	83*
CCC1(C)Cc2nc3[nH]c(=S)n(-c4ccccc4C)c(=O)c3cc2CO1 (centres undefined)	/	5	/	/	/	/
Cc1ccc(NC(=O)CSc2nc(O)c(Cc3ccccc3)c(=O)n2-c2ccccc2)cc1	0.068	-1	101	96	-44	-10
CCOC(=O)Nc1ccc2c(c1)ncn2C1CCCCC1	-0.32	5	103	101	-6	84*
CN(C)CCN(C(=O)c1ccc(N2C(=O)CCC2=O)cc1)c1nc2cc3c(cc2s1)OCCO3	2.7	0	/	/	/	2
CC(=O)Nc1ccc(NC(=O)C(Cc2ccccc2)NC(=O)C2CCCCC2)cc1 (centres undefined)	-0.037	5	92	93	64*	0
COc1ccccc1/C=C/C=N\N1CCN(Cc2ccccc2Cl)CC1	/	1	97	93	28	65*
COCCn1nnnc1C(C(C)C)N(Cc1cccnc1)Cc1ccccc1Cl (centres undefined)	/	-3	88	83	-120	66*
Cc1ccc(NC(=O)c2ccc([N+](=O)[O-])o2)cc1C	/	5	/	/	/	100*
Nn1c(SCC(=O)Nc2cc(S(=O)(=O)N3CCOCC3)ccc2Cl)nnc1-c1cccnc1	-0.43	4	/	/	/	0
O=C1CN(C(=O)CNC(=O)c2ccccc2Cl)c2ccccc2N1	0.96	0	/	/	/	-3
Cc1ccc(-c2c[n+](CC(=O)OCc3ccccc3)c3n2CCC3)cc1	0.2	2	100	94	43	-4
Cc1ccc(C(O)c2nc3ccccc3n2C(C)C)cc1 (centres undefined)	/	-3	84	70	5	5
O=[N+]([O-])c1ccc(/C=N/NC(=S)Nc2ccc(Cl)cc2Cl)s1	/	4	/	/	/	/
CCOc1ccc(Oc2c(/C=N/NC(N)=O)c(C)nn2-c2ccccc2)cc1	/	-9	70	79	/	98*
Cc1ccc(C(=O)Nc2cc(=O)n(C)c(=O)n2C)cc1C	/	0	93	89	/	-5
O=c1c(CN2CCN(c3ccccn3)CC2)coc2ccccc12	0.012	3	97	91	39	63*
SMILES	ROMK primary	p97 ATPase inh	PTEN del growth	bCat KO growth	INS promoter inh	L major viab
Cc1ccc(C(=O)OCC(=O)Nc2cc(F)ccc2F)cc1NC(=O)c1ccco1	/	3	/	100	17	88*
COc1ccc(N/N=C/c2c(C(=O)O)ccc3ccccc23)cc1	/	-4	/	/	/	/
O=C(CCc1nnc(CCCc2ccccc2)o1)NCCCC1CCCC1	-2.4	-10	/	/	/	-3
Cc1cc(N2C(=O)C(O)=C(C(=O)c3cccs3)C2c2ccc(F)cc2)no1 (centres undefined)	/	-4	/	/	/	/
CCc1c(C)nc(SCc2ccccn2)[nH]c1=O	0.016	-3	/	/	11	-9
COc1ccc(OCCCN2CCCCCC2)cc1	-0.11	0	82	78	1	99*
COc1ccc2cc3cc(C(=O)NCc4cccs4)oc3nc2c1	-0.018	2	57	63	7	19
CC1CN(c2nnc(NC(=O)c3ccccc3)s2)CC(C)O1 (centres undefined)	0.57	2	/	/	-45	-10
CC[N+](CC)(CC)C/C=C/CN1CCCCC1	/	3	98	98	36	58*
CN(C)c1ccc(N=Cc2nc(-c3ccccc3)oc2OC(=O)c2ccccc2)cc1	/	-1	90	90	25	8
C=CCN1C(=O)/C(=c2\sc3nc(=O)c(Cc4ccccc4Cl)nn3c2=O)c2ccccc21	/	6	/	/	/	/
CC1CN(CCCCOc2ccc3ccccc3c2)CC(C)O1 (centres undefined)	-0.68	6	93	80	35	90*
COc1ccc(CCNc2c3ccccc3nc3ccccc23)cc1OC	/	7	/	/	/	/
Cc1ccc(C(=O)N/N=C/c2cccc(OC(=O)/C=C/c3ccco3)c2)cn1	0.7	-1	/	/	/	-3
CCOP(=O)(OCC)C(Nc1ccc(F)cc1)c1ccccc1 (centres undefined)	-0.22	3	/	/	/	/
Cc1cc2oc(=O)cc(CN3CCc4ccccc43)c2cc1Cl	-2.5	7	71	76	-50	3
CC1(C)Cc2c(c(N3CCOCC3)nc3sc4c(=O)[nH]cnc4c23)CS1	-0.026	0	84	89	21	14
CN1CCN(Cc2nc3ccccc3c(=O)n2Cc2nc(-c3cccc([N+](=O)[O-])c3)cs2)CC1	0.55	3	/	/	/	37
O=C(NC(=S)NCCO)c1sc2ccccc2c1Cl	0.71	-3	/	/	44	63*
Cc1ccn2cc(-c3ccc(NS(=O)(=O)c4ccccc4)cc3)nc2c1	/	8	94	91	-7	92*
COC(=O)c1cc(NS(=O)(=O)c2ccc(NC(C)=O)cc2)ccc1Cl	/	5	/	/	/	/
O=C(CCN1Cc2ccccc2C1)c1ccc2c(c1)OCCO2	-2.2	-3	80	77	-23	83*
CCOc1ccc(CCNC(=O)c2cccc(C#N)c2)cc1OCC	-0.52	1	/	/	27	0
COc1ccc(-c2n(Cc3ccccc3)c3ccccc3[n+]2Cc2ccccc2)cc1	0.075	0	/	/	-100	100*
Nc1n[nH]c(-c2ccc([N+](=O)[O-])cc2[N+](=O)[O-])n1	/	6	/	/	/	1
O=C1CCC/C1=c1\s/c(=C\c2cccnc2)c(=O)n1-c1ccccc1	/	-3	79	90	21	55*
Clc1ccc(SCCN2CCNCC2)cc1	/	4	/	/	/	100*
CCOc1ccc2[nH]c(=O)c(CN(Cc3cccs3)Cc3nnnn3C(C)(C)CC)cc2c1	/	-6	21	24	/	59*
COc1ccc(NC(=O)/C(C#N)=C/c2c(C)nn(-c3ccc(F)cc3)c2Cl)cc1Cl	0.2	6	75	87	24	96*

Screening results as filed in PubChem.
